# In the library only some 1.3% were active in any assay of this set; here they are far more common.
# EPAC1 antagonist = antagonists of human EPAC1. Potency, µM (highest dose often 115 µM), most hits filed as inhibitors. EPAC1 GEF assay, Rap1b-BODIPY-GDP exchange fluorescence. O95398. 360,000 compounds, 0.14% hits; also: nearly all actives have a fitted effect of over 50% in size
# EPAC2 antag = EPAC2 (human) antagonism | Q8WZA2 | EPAC2 GEF exchange of Rap1B-BODIPY-GDP, fluorescence | Potency, µM (doses to about 114 µM), most hits filed as inhibitors | 360,000 compounds, 0.18% hits | AID 720708; also: nearly all actives have a fitted effect of over 45% in size
# EPAC1 agonist = EPAC1 (human) agonism. Potency, µM (doses to about 154 µM), usual class: activators. EPAC1 agonist qHTS, biochemical assay; response scale: 100% = response to 6.5 mM cAMP. O95398. 360,000 compounds, 0.073% hits; also: nearly all actives have a fitted effect of over 60% in size
#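 Multi-concentration qHTS readout: loss of Rap1B-bound BODIPY-GDP fluorescence driven by 100 nM EPAC1 with excess GDP (50 uM), monitored kinetically at room temperature; agonist response expressed relative to 6.5 mM cAMP.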
# ALOX12 inh = inhibitors of human 12S-lipoxygenase ALOX12; P18054; AID 1671190; 580,000 compounds, 1.1% hits; Potency, µM (doses to about 108 µM), hits mostly inhibitors; purified 12hLO, xylenol orange hydroperoxide absorbance
# Target sequence (P18054 whole entry, looked up): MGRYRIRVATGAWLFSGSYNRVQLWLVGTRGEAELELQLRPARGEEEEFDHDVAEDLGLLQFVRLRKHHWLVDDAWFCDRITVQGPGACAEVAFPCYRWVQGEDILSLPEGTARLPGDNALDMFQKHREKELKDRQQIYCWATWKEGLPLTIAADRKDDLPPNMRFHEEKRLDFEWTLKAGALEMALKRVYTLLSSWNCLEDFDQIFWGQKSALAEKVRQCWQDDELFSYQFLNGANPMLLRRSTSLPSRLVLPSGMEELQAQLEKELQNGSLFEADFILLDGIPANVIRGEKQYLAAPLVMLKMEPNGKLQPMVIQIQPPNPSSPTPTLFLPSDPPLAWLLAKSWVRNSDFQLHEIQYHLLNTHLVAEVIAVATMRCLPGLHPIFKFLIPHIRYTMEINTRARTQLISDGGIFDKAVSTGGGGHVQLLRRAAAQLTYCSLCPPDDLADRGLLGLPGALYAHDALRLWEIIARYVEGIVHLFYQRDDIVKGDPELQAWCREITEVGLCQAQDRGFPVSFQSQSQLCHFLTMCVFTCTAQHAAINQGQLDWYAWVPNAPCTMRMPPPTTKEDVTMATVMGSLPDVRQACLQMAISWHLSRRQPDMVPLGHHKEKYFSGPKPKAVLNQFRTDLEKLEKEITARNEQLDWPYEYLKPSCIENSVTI
#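 Hydroperoxide product was detected by ferrous iron/xylenol orange as the 573 to 405 nm absorbance ratio. Arachidonic acid at 40 uM (final) was turned over for 30 min at room temperature by 150 nM human 12hLO, pH 7.0 Hepes buffer, after 15 min compound preincubation.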
# EPAC2 agonist = activates human EPAC2 exchange factor; EPAC2 activation, biochemical qHTS; response scale: 100% = 6.5 mM cAMP response; Potency, µM (doses to about 154 µM), usual class: activators; Q8WZA2; 360,000 compounds, 0.079% hits; also: nearly all actives have a fitted effect of over 50% in size
#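 Setup: EPAC2 100 nM, labeled Rap1B complex 250 nM, free GDP 50 uM. Compound titrations pinned in, brief spin, 5 min room temperature incubation. Kinetic fluorescence read over 30 min, normalized to 6.5 mM cAMP.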
# USP1-UAF1 inh = blocks the human USP1/UAF1 deubiquitinase complex | O94782 | recombinant USP1/UAF1, Ub-Rhodamine cleavage fluorescence | Potency, µM (top dose mostly 57.1 µM), most hits filed as inhibitors | 390,000 compounds, 0.23% hits | AID 743255; also: nearly all actives have a fitted effect of over 60% in size
#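 In this screen, compounds sit with the deubiquitinase complex (1nM) for 15 min at room temperature before Ub-Rho is added at 150nM final. Fluorescence rise is then followed for 6 reads every 60 seconds.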
# A number is an active result; n = inactive; u = inconclusive; x = no result given; ! = not confirmed by another sample; [ ] = another dose, or the depositor's remark. Calls follow the shape of the dose curve; as a rule, active = well fitted curve in the direction sought with a large enough effect; inconclusive = small, poorly fitted or top-dose-only effect, or another doubt; inactive = no such curve, though single readings can be large; an effect the other way counts as inactive or inconclusive.
SMILES,EPAC1 antagonist,EPAC2 antag,EPAC1 agonist,ALOX12 inh,EPAC2 agonist,USP1-UAF1 inh
COc1ccccc1Nc1nc2nccc(-c3ccccc3OC)c2c(=O)[nH]1,x,x,x,n,x,x
O=C(CCc1ccsc1)N(Cc1ccncc1)C1CC1,x,x,x,n,x,x
O=C(Cc1n[nH]c(=O)c2ccccc12)NCC(=O)N1CCN(c2ccc(F)cc2)CC1,x,x,x,n,x,x
O=C(COc1coc(CN2CCN(c3ccccc3)CC2)cc1=O)c1ccccc1,x,x,x,n,x,x
CCOc1cc(/C=C/C(=O)c2cccc(Cl)c2)cc(Cl)c1O,x,x,x,5.6µM,x,x
O=c1cc(-c2ccc(O)cc2)oc2c(O)c(O)c(O)c(O)c12,6.3µM,n,n,n,n,10µM
O=C(O)c1cc2c(ccc3ccccc32)oc1=O,x,x,x,n,x,x
O=C(NC(=S)Nc1ccccc1N1CCOCC1)c1ccc(Br)cc1,n,n,n,35µM,n,n
O=C(NCc1ccc(C(F)(F)F)cc1)[C@@H]1Cc2nc[nH]c2CN1Cc1ccc([N+](=O)[O-])cc1,x,x,x,n,x,x
CCCCn1c(N)c(N(CC(C)C)C(=O)c2cc(-c3ccc(OC)c(OC)c3)nc3ccccc23)c(=O)[nH]c1=O,n,n,n,u,n,n
Cc1nc(NC2CCCC2)sc1C(=O)NCCC(C)C,x,x,x,20µM,x,x
Nc1ccc2cc3[nH]c4cc(N)ccc4c3nc2c1,n,n,89.1µM,u,56.2µM,u
CC(C)OC(=O)C(CC(=O)O)N1CCOCC1 (centres undefined),n,n,n,5.62µM,n,n
N#C/C(=C/c1cccc(O)c1)C(=O)c1c[nH]c2cc(F)ccc12,x,x,x,16µM,x,x
COC(=O)C1=C(C)N(c2cccc(C)c2)C(=S)NC1c1ccc(C)s1 (centres undefined),x,x,x,35µM,x,x
CCc1ccc(C(C)NC(=S)NCc2ccc(F)cc2)cc1 (centres undefined),u,n,n,45µM,n,n
Cc1ccc(C(=O)N2CCC3(CC2)NC(=O)N(c2cccc(F)c2)N3)cc1,x,x,x,2.5µM,x,x
O=[N+]([O-])c1cc(C2Nc3cccc4cccc(c34)N2)ccc1Cl,n,n,n,40µM,n,n
CC1CCC(=NNC(=O)C2CC2)CC1 (centres undefined),x,x,x,n,x,x
CN1CCN(CCCCNC(=O)c2cccc(C#N)c2)CC1,x,x,x,n,x,x
COc1cccc(/C=C2/C(=O)NN(c3ccc(C)c(C)c3)C2=O)c1,n,n,n,28µM,n,n
O=C(N/N=C/c1c(O)n(Cc2ccccc2)c(=O)c2ccccc12)c1cccnc1,u,n,n,n,n,25µM
CSc1ccc(/C=N/Nc2ccc(Cl)c(Cl)c2)cc1,x,x,x,2µM,x,x
Cc1ccc(OCCC(=O)OCC(=O)Nc2cc(C)nn2-c2ccccc2)cc1,n,n,n,n,n,n
Cc1ccc(C2C(C#N)=C(N)Oc3cc(C)n(C)c(=O)c32)o1 (centres undefined),x,x,x,n,x,x
SMILES,EPAC1 antagonist,EPAC2 antag,EPAC1 agonist,ALOX12 inh,EPAC2 agonist,USP1-UAF1 inh
CCOc1ccc(C(=O)N2CCC3(CC2)NC(=O)N(Cc2ccc(F)cc2)C3=O)cc1,x,x,x,n,x,x
O=C(Cc1ccc(Cl)cc1)N1CCN(c2ccccc2)CC1,n,n,n,u,n,n
O=C(Cc1cccs1)N/N=C\c1cccc2ccccc12,x,x,x,n,x,x
Nc1c(C(=O)Nc2ccc(F)cc2)sc2nc(-c3cccs3)cc(C(F)(F)F)c12,x,x,x,n,x,n
Clc1ccc(C2Nc3cccc4cccc(c34)N2)c(Cl)c1,n,10µM,n,u,n,n
O=C(O)c1ccc2c(c1)CC(=O)N2Cc1ccc(F)cc1,x,x,x,11µM,x,x
O=C(NCc1ccc(Cl)cc1)C(=O)Nc1cccc(O)c1,x,x,x,n,x,x
CC(C)(Oc1ccc(Cl)cc1)C(=O)Nc1ccncc1,n,n,n,n,n,n
CCOCc1cnc(C)nc1NCC(=O)c1c(C)[nH]c2ccc(OC)cc12,n,n,n,13µM,n,n
CCOC(=O)c1ccc(S(=O)(=O)Nc2cc(C(=O)O)ccc2Cl)cc1,n,n,n,u,n,n
COc1ccc(C(=O)NC(=S)NCCc2ccccc2)cc1,n,n,n,16µM,n,n
O=C1c2ccccc2NC(c2csc(-c3ccc(F)cc3)n2)N1CC(F)(F)F (centres undefined),x,x,x,n,x,x
CC(=O)Nc1nc(CC(C)C)cc(-c2ccco2)c1C#N,n,n,n,13µM,n,n
C#Cc1ccc([C@@H]2C=C(C(=O)NCc3ccccc3)O[C@H](OCc3ccc(CO)cc3)C2)cc1,u,n,n,n,n,u
O=c1c(N2CCOCC2)coc2ccccc12,n,n,n,n,n,n
CCN1C(=O)N[C@@H](c2ccc(Br)cc2)C(C(=O)OC)=C1C,n,u,n,n,n,n
Cc1csc2nc(COc3ccc(-c4ccccc4)cc3Cl)cc(=O)n12,x,x,x,n,x,x
COC(=O)C1=C(C)N(Cc2ccc(Br)cc2)C(=S)NC1c1cccc(F)c1 (centres undefined),x,x,x,35.5µM,x,x
CC1(C)CC(=O)C(C(C2=C(O)CC(C)(C)CC2=O)c2ccc(Br)s2)C(=O)C1 (centres undefined),n,n,n,16µM,n,n
CCN(Cc1ccc2c(c1)OCCO2)C(=O)Cn1cnc2c(cnn2C)c1=O,x,x,x,n,x,x
O=C(C1CCCCC1)N1CCC(Cc2ccccc2)(C(=O)O)CC1,x,x,x,n[6.33 µM],x,x
O=C(Nc1ccccc1)c1occc1-c1ccccc1,x,x,x,n,x,x
O=C(NC(=S)Nc1cc(Cl)ccc1N1CCOCC1)c1ccc(-c2cccc(Cl)c2)o1,n,n,n,n,n,n
COc1ccc(-c2cc(-c3cccc(CO)c3)cn3cncc23)cn1,x,x,x,n,x,x
CCc1noc(COc2ccc3c(CC)cc(=O)oc3c2)n1,x,x,x,n,x,x
COc1ccc(-c2csc(NC(=O)C(CC(=O)O)N3CCOCC3)n2)cc1 (centres undefined),n,n,n,n,n,n
Cc1ccc(NC(=S)NC(=O)C2CCCC2)c(Br)c1,n,n,n,35µM,n,n
Cc1ccc(NC(=O)Nc2nnc(C3CCCC3)s2)cc1C,x,x,x,n,x,x
Cc1ccccc1-c1ccc2ncnc(NC3CC3)c2c1,x,x,x,n,x,x
COc1ccc(C2=C(O)C(=O)N(Cc3ccc(C)cc3)C2c2ccc(F)cc2)cc1 (centres undefined),x,x,x,18µM,x,x

# High-throughput results (PubChem)
